Measurements from article PMC4552634, “A New Set of Chemical Starting Points with Plasmodium falciparum Transmission-Blocking Potential for Antimalarial Drug Discovery” (PLoS ONE, 2015).
Out of some 13,000 compounds screened, about 3,200 (25%) showed an effect of 50% or more. The list shows a part of the results.

The compounds below were run on P. falciparum stage V gametocytes. Settings: 48 h, 5 µM; inhibitor.
Parameters: BacTiter-Glo ATP luminescence viability of purified stage V gametocytes in 384-well plates, per cent inhibition versus DMSO

Structure (SMILES) | % Inhibition
CCc1cn2c3c(cc(C(=O)N[C@@H](Cc4cccc(F)c4)[C@H](O)CNC4CCCCC4)cc13)N(C)S(=O)(=O)CC2 [TCMDC-135659] | 47.1%
COc1cc2c(cc1N1CCN(C)CC1)N(C(=O)Nc1ccc(-c3ccncc3)c(Cl)c1Cl)CC2 [TCMDC-139163] | -33.93%
CNC(=O)C1Cc2c([nH]c3cc(Cl)ccc23)C2(CCN(CCc3ccccc3)CC2)N1 (stereo not drawn) [TCMDC-141299] | -88.09%
CC1CCN(c2nc(C(=O)NCCc3ccc(Cl)c(Cl)c3)c(C(C)C)s2)CC1 [TCMDC-134836] | 1.732%
Clc1cccc(-c2nc(Nc3ccnc(-c4ccc(CN5CCOCC5)cc4)c3)c3ccccc3n2)c1 [TCMDC-138870] | -2.785%
CC(=O)C1=NN(c2ccc(C)cc2)C(c2cccs2)N1c1ccccc1 (centres unmarked) [TCMDC-125627] | -78.13%
Cc1ccc(-c2cccc3c(NC(=O)Nc4ccc5nccc(N6CCN(C)CC6)c5c4)cccc23)cn1 [TCMDC-139367] | -6.741%
CCOC(=O)c1ccc(-c2c(C(F)(F)F)noc2-c2cc(CC)c(OC)cc2O)o1 [TCMDC-124150] | 2.818%
CC(C)n1ncc2c(C(=O)N3CCCCCC3)cc(-c3ccccc3)nc21 [TCMDC-125259] | 6.769%
FC(F)(F)c1ccccc1OCc1cc(-c2ccncc2)c(COc2ccccc2C(F)(F)F)cc1C1=CCNCC1 [TCMDC-134498] | 112.2%
COc1ccc2nc(-c3ccc(F)cc3)cc([C@@H](O)[C@@H]3C[C@@H]4CCN3CC4C=NO)c2c1 (some centres unmarked) [TCMDC-141395] | 28.31%
O=C(Nc1ccc2c(c1)CCN2C1CCN(Cc2ccc(C(F)(F)F)cc2F)C1)c1ccco1 (stereo not drawn) [TCMDC-135070] | -51.15%
CC1(C)N=C(N)N=C(N)N1OCCCOc1cc(Cl)ccc1Cl [TCMDC-131679] | 20.73%
CN(C)CCOc1ccnc2ccc(NC(=O)Cc3ccc(-c4ccncc4)c4ccccc34)cc12 [TCMDC-139162] | 6.193%
CCN(CC)CCN(Cc1ccc(-c2ccc(C(F)(F)F)cc2)cc1)C(=O)Cn1cc(CCCCc2cccc(F)c2F)c(=O)c2ccccc21 [TCMDC-141340] | 60.46%
CC(C)NCc1cccc(-c2cccc(NC(=O)c3cccc(C#N)c3)c2)c1 [TCMDC-132662] | 13.1%
CCN(CCCN1CCCCC1)c1cc(C)nc(Nc2ccc(C)cc2Cl)n1 [TCMDC-132442] | 11.92%
COc1cc(C)c(NC(=O)c2cccc3c(=O)c(C)c(-c4ccccc4)oc23)cc1OC [TCMDC-125261] | -26.52%
Cc1ccc(Nc2nc(-c3ccccn3)cs2)nc1 [TCMDC-125854] | 98.08%
O=C(CCc1cccnc1)Nc1cccc(-c2ccc(-c3nc4ccc(C(F)(F)F)cc4[nH]3)cc2)c1 [TCMDC-132148] | -27.41%
CCn1c(-c2nonc2N)nc2c(-c3cccc(Cl)c3)ncc(OCCCNCCc3cnc[nH]3)c21 [TCMDC-135919] | 106.8%
O=C(Nc1ccc(Cl)cc1)Nc1nc2ccc([N+](=O)[O-])cc2[nH]1 [TCMDC-137530] | 30.09%
O=C(NCCN1CCC(c2ccncc2)CC1)c1ccc(Nc2nccc(Nc3ccc(Oc4ccccc4)cc3)n2)cc1 [TCMDC-138610] | -43.68%
COc1ccc(-c2cc3ncn(CC(=O)N4CCN(c5cccc(OC)c5)CC4)c(=O)c3s2)cc1 [TCMDC-125255] | 66.27%

Structure (SMILES) | % Inhibition
CC(C)COc1ccc(Cl)cc1Cc1ccc(-c2nc3cc(F)c(F)cc3[nH]2)o1 [TCMDC-136561] | 53.5%
COc1cc(NC2=NS(=O)(=O)c3cc(Cl)ccc3N2C)cc(OC)c1OC [TCMDC-134208] | 87.41%
CN(C)CCN(C)Cc1cccc(-c2ccc3c(Nc4ccc(F)cc4Cl)ccnc3c2)c1 [TCMDC-138416] | 87.2%
NCc1ccc(CNCc2ccc(-c3ccc(-c4nc5ccc(F)cc5[nH]4)cc3)cc2)cc1 [TCMDC-132810] | 33.23%
O=c1cc(NCCCNCc2cc(Cl)c(Cl)cc2Cl)[nH]c2ccccc12 [TCMDC-139631] | -58.3%
COc1cc(C(=O)NCCCN2CCN(c3cccc(Cl)c3)CC2)ccc1-c1nc2cc(Cl)c(F)cc2[nH]1 [TCMDC-140095] | -11.24%
CN1CCN(c2ccnc3ccc(NC(=O)Nc4ccc(-c5ccncc5)c(C(F)(F)F)c4)cc23)CC1 [TCMDC-139260] | 40.16%
CN1CCN(c2ncnc3ccc(NC(=O)Nc4ccc(Cl)c(Cl)c4)cc23)CC1 [TCMDC-139439] | 21.32%
CC(C)CCNc1nc(NCCCc2ccccc2)c2cc(O)ccc2n1 [TCMDC-138381] | 95.75%
COc1ccc(NC(=O)NC2CCN(c3ccnc4cc(Cl)ccc34)CC2)cc1 [TCMDC-133573] | -92.42%
COc1ccc(CN2CCC(CNCC(c3ccccc3)c3ccccc3)CC2)cc1 [TCMDC-141342] | 89.13%
CC(C)CNCc1cccc(-c2ccc(CN(C(=O)Nc3ccccc3)C3CCN(Cc4ccccc4)CC3)cc2)c1 [TCMDC-140597] | 96.79%
CN(c1cc(NC(=O)c2cccs2)ccn1)C1CCN(Cc2cccc(F)c2)CC1 [TCMDC-135010] | 5.779%
Cc1cc(C)cc(Oc2c(C(F)(F)F)oc3c(CN4CC(C)OC(C)C4)c(O)ccc3c2=O)c1 (centres unmarked) [TCMDC-125695] | -2.168%
COc1cc(OC)c(NC(=O)COc2ccc(C)cc2)cc1Cl [TCMDC-123682] | 23.04%
CCCCOc1c(CNCCCCCCNCc2ccc3ccccc3c2OCCCC)ccc2ccccc12 [TCMDC-137975] | 107.4%
CC(C)COc1ccc(Cl)cc1Cc1ccc(-c2nc3ccc(Cl)cc3[nH]2)o1 [TCMDC-136546] | -3.56%
NOCCCOc1ccc(Cl)cc1 [TCMDC-123471] | 6.801%
CC(=O)N(C)C1CCN(Cc2cccc(-c3ccc(-c4nc5ccc(C(F)(F)F)cc5[nH]4)cc3)c2)C1 (stereo not drawn) [TCMDC-133884] | -40.19%
Cc1cccc2[nH]c(-c3cccc(-c4ccc(NC(=O)C(C)CN(C)C)cc4)c3)nc12 (centres unmarked) [TCMDC-137111] | 95.4%
O=C(Cc1ccc(NC(=O)c2ccc(O)c(-c3ccc(Cl)c(Cl)c3)c2)cc1)NCc1cccc(C(F)(F)F)c1 [TCMDC-140835] | -7.918%
COc1c(C2CCN(CCCCNC(=O)c3oc(-c4ccc(Cl)cc4)cc3CO)CC2)ccc2c1CCCC2 [TCMDC-134829] | -10.73%
c1ccc2[nH]c(-c3ccc(-c4ccc(CNCCc5ccncc5)cc4)s3)nc2c1 [TCMDC-132843] | -16.65%
CN1CCN(Cc2c(O)ccc3c(=O)c(Oc4ccc(C(C)(C)C)cc4)c(C(F)(F)F)oc23)CC1 [TCMDC-125699] | 17.84%

Structure (SMILES) | % Inhibition
C(=N\Nc1nccc2sc(-c3ccccc3)cc12)/c1cccnc1 [TCMDC-135190] | -94.18%
Cc1c(C(=O)NC2CCC(CN3CCC(c4c[nH]c5ccccc45)CC3)CC2)cnn1-c1c(Cl)cc(Cl)cc1Cl (stereo not drawn) [TCMDC-140357] | 8.343%
Cc1cccc2nc(-c3ccc(-c4ccc(CN5CC(C)OC(C)C5)cc4)cc3)[nH]c12.O=C(O)C(F)(F)F (stereo not drawn) [TCMDC-133823] | -0.7329%
CCOC(=O)c1ccc(NC(=O)N[C@@H](Cc2ccccc2)C(=O)NC2CCN(Cc3ccc(OCCCN(C)C)cc3)C2)cc1 (stereo partly drawn) [TCMDC-140501] | 106.4%
O=C(Nc1ccc(CN2CCOCC2)cc1)c1ccc(-c2ccc(Br)cc2)o1 [TCMDC-123781] | -11.97%
CC(=O)N(Cc1cccc(-c2cccc(CNCCc3ccccc3)c2)c1)C1CCN(Cc2ccccc2)CC1 [TCMDC-140527] | 98.23%
COc1cccc(CN2CCCN(Cc3cccc(NC(=O)c4ccc(Cl)c(Cl)c4)c3)CC2)c1 [TCMDC-141830] | 58.26%
Clc1ccc(Cl)c2[nH]c(CNCCCNc3nc4ccccc4[nH]3)cc12 [TCMDC-139957] | 50.82%
O=C(O)c1ccc(OCOCOc2ccc(C(=O)O)c(O)c2)cc1O [TCMDC-131764] | 13.72%
COc1ccc(Cl)cc1C(=O)Nc1ccc(-c2nc3ccccc3[nH]2)cc1 [TCMDC-125808] | 9.6%
CN(C)S(=O)(=O)c1ccc(Nc2nc(NCCC3C=NC=N3)nc3cc[nH]c(=O)c23)cc1 (centres unmarked) [TCMDC-135045] | -6.172%
Cc1ccccc1C1CCN(C2CCC(NC(=O)/C=C/c3ccc(C(F)(F)F)cc3)CC2)CC1 (stereo not drawn) [TCMDC-133511] | -86.18%
COc1ccc(NC(=O)C2CCN(CCCCCNC(=O)/C=C/c3ccc(Cl)c(Cl)c3)CC2)cc1 [TCMDC-136128] | 80.86%
COc1cc(Cc2cnc(N)nc2N)cc(OCCCCc2ccc([N+](=O)[O-])cc2)c1OC [TCMDC-137901] | 2.332%
CC(C)(C)c1ccc(CN2CCC(NC(=O)c3ccc(-c4ccccc4Cl)s3)CC2)cc1 [TCMDC-134351] | 7.857%
CC(C)C(=O)Nc1c(F)cc(F)cc1CCc1ccc(O)cc1 [TCMDC-137532] | 15.35%
CCOC(=O)C1=C(C)NC(C)=C(C(=O)OCC)C1(C(=O)OCc1ccccc1)c1cccc(C(F)(F)F)c1 [TCMDC-132060] | -16.58%
O=C(CSc1nc(-c2ccccc2Cl)ns1)Nc1cccc(F)c1 [TCMDC-124549] | 39.34%
CCC[C@@H]([C@@H](Cc1ccc(C)s1)C(=O)N[C@@H](CNC(C)=O)C(=O)Nc1nccs1)N(O)C=O [TCMDC-138137] | -97.54%
Cc1ccc2[nH]c3c(c2c1)CC(C(=O)NCCC(C)C)NC31CCN(Cc2ccccc2)CC1 (centres unmarked) [TCMDC-141090] | 28.05%
CC(=O)c1cccc2[nH]c(C(=O)NC3CCC(CCN4CCc5ccc(C#N)cc5C4)CC3)cc12 (stereo not drawn) [TCMDC-139218] | 4.712%
COc1ccc2nccc([C@@H](O)CN3CCC(NCc4cc5cccc6c5n(c4=O)CCC6)CC3)c2c1 [TCMDC-140735] | -18.38%
CCNC[C@H]1CCCN1CCOc1ccc(-n2cnc3cc(-c4ccc(Cl)cc4)sc3c2=O)cc1OC [TCMDC-134841] | 68.56%
